These results are taken from PMC11062922 (Nature Chemical Biology, 2023).

Parameters in all cases: species or system human, MV4-11 + K-562 + COLO205 + SK-N-BE2 + OVCAR-8
In one experiment the test system is ADRBK1. The conditions noted are these: read-out: apparent Kd; compound concentrations:100 nM and 1000 nM (sheet 'Samples'); n = 1.
For a further experiment, the system named is AKT1. The conditions noted are these: read-out: apparent Kd; compound concentrations:100 nM and 1000 nM (sheet 'Samples'); n = 1.
The test system of another experiment is MAP2K3. The conditions noted are these: read-out: apparent Kd; compound concentrations:100 nM and 1000 nM (sheet 'Samples'); n = 1.
A further experiment deals with MAPK10. The conditions noted are these: read-out: apparent Kd; compound concentrations:100 nM and 1000 nM (sheet 'Samples'); n = 1.
The subject of a further experiment is MAPK11. Particulars: read-out: apparent Kd; compound concentrations:100 nM and 1000 nM (sheet 'Samples'); n = 1.
A further experiment deals with MAPK9. The conditions noted are these: read-out: apparent Kd; compound concentrations:100 nM and 1000 nM (sheet 'Samples'); n = 1.
For a further experiment, the system named is MAPKAPK2. Particulars: read-out: apparent Kd; compound concentrations:100 nM and 1000 nM (sheet 'Samples'); n = 1.
The next experiment has as its system AGPS. Particulars: read-out: apparent Kd; compound concentrations:100 nM and 1000 nM (sheet 'Samples'); n = 1.
The next experiment relates to AKT2. The conditions noted are these: read-out: apparent Kd; compound concentrations:100 nM and 1000 nM (sheet 'Samples'); n = 1.
Another experiment deals with AKT3. The conditions noted are these: read-out: apparent Kd; compound concentrations:100 nM and 1000 nM (sheet 'Samples'); n = 1.
The subject of the next experiment is CDK16. The conditions noted are these: read-out: apparent Kd; compound concentrations:100 nM and 1000 nM (sheet 'Samples'); n = 1.
The test system of another experiment is CDK17. The conditions noted are these: read-out: apparent Kd; compound concentrations:100 nM and 1000 nM (sheet 'Samples'); n = 1.
A further experiment concerns T1, DJA1.
T1 construct: gene DNAJA1
Particulars: read-out: apparent Kd; compound concentrations:100 nM and 1000 nM (sheet 'Samples'); n = 1.

The next experiment deals with FLT3. Particulars: read-out: apparent Kd; compound concentrations:100 nM and 1000 nM (sheet 'Samples'); n = 1.
A further experiment deals with ILK. Particulars: read-out: apparent Kd; compound concentrations:100 nM and 1000 nM (sheet 'Samples'); n = 1.
In the next experiment the test system is MAP2K1. Particulars: read-out: apparent Kd; compound concentrations:100 nM and 1000 nM (sheet 'Samples'); n = 1.
The next experiment deals with MAP2K2. The conditions noted are these: read-out: apparent Kd, n = 1.
The next experiment relates to NNT. The conditions noted are these: read-out: apparent Kd; compound concentrations:100 nM and 1000 nM (sheet 'Samples'); n = 1.
The next experiment concerns NQO1. Particulars: read-out: apparent Kd, n = 1.
In a further experiment the test system is PDGFRB. The conditions noted are these: read-out: apparent Kd; compound concentrations:100 nM and 1000 nM (sheet 'Samples'); n = 1.
The subject of another experiment is PIP4K2C. The conditions noted are these: read-out: apparent Kd; compound concentrations:100 nM and 1000 nM (sheet 'Samples'); n = 1.
Another experiment has as its system PRKAG1. Particulars: read-out: apparent Kd; compound concentrations:100 nM and 1000 nM (sheet 'Samples'); n = 1.
The next experiment relates to PRKAG2. Particulars: read-out: apparent Kd; compound concentrations:100 nM and 1000 nM (sheet 'Samples'); n = 1.
The subject of the next experiment is PYGL. Particulars: read-out: apparent Kd; compound concentrations:100 nM and 1000 nM (sheet 'Samples'); n = 1.
Another experiment has as its system RIOK2. Particulars: read-out: apparent Kd; compound concentrations:100 nM and 1000 nM (sheet 'Samples'); n = 1.
Another experiment relates to STK26. The conditions noted are these: read-out: apparent Kd; compound concentrations:100 nM and 1000 nM (sheet 'Samples'); n = 1.
A further experiment concerns VDAC3. The conditions noted are these: read-out: apparent Kd; compound concentrations:100 nM and 1000 nM (sheet 'Samples'); n = 1.
The test system of a further experiment is ADK. The conditions noted are these: read-out: apparent Kd; compound concentrations: 100 nM and 1000 nM (sheet 'Samples'), CATDS: 0.22973332446561601; n = 1.
Another experiment concerns COX5A. Particulars: read-out: apparent Kd; compound concentrations: 100 nM and 1000 nM (sheet 'Samples'), CATDS: 0.19729380709152999; n = 1.
For a further experiment, the system named is RAN. The conditions noted are these: read-out: apparent Kd; compound concentrations: 100 nM and 1000 nM (sheet 'Samples'), CATDS: 0.206069741930102; n = 1.
The test system of a further experiment is ADCK5. The conditions noted are these: read-out: apparent Kd; compound concentrations:100 nM and 1000 nM (sheet 'Samples'); n = 1.
The subject of a further experiment is CDK4. The conditions noted are these: read-out: apparent Kd; compound concentrations:100 nM and 1000 nM (sheet 'Samples'); n = 1.
Another experiment has as its system GSK3A. Particulars: read-out: apparent Kd; compound concentrations:100 nM and 1000 nM (sheet 'Samples'); n = 1.
Setting [1] is: compound concentrations:100 nM and 1000 nM (sheet 'Samples').

Read-outs that look alike come from different tables or passages of the source.

For the compound `C[C@@H](Cn1ncnn1)Nc1ncc2cc(Oc3ccc(F)cc3F)c(=O)n(C)c2n1` [RO5067310-000], the potency estimated from few doses in the experiment on ADRBK1 was 2270 nM; in the experiment with AKT1, 1750 nM; in the experiment on MAP2K3 it was 1770 nM; in the experiment with MAPK10 it was 424 nM; with MAPK11, 30.9 nM; in the experiment on MAPK9, 265 nM. The potency estimated from few doses with MAPKAPK2 is 3.25 nM.

For the compound `NS(=O)(=O)c1ccc(Nc2ncc(-c3ccccc3)o2)cc1` [GW572399X], the potency estimated from few doses in the experiment on ADRBK1 was 1910 nM; in the experiment on AGPS it was 2050 nM; in the experiment with AKT1 it was 1960 nM; in the experiment on AKT2 it was 1970 nM; in the experiment on AKT3, 1560 nM; in the experiment with CDK16 it was 1760 nM. The potency estimated from few doses is 2100 nM with CDK17; 1310 nM in the experiment on DJA1; 164 nM in the experiment on FLT3; 1870 nM with ILK; 1420 nM in the experiment with MAP2K1; 1740 nM with MAP2K2 (setting [1]). Besides, the potency estimated from few doses in the experiment on NNT is 1770 nM; in the experiment on NQO1 (setting [1]) it was 1900 nM; in the experiment on PDGFRB, 1480 nM; with PIP4K2C it was 2290 nM; with PRKAG1, 1790 nM; in the experiment on PRKAG2, 1380 nM. Further, the potency estimated from few doses was 1900 nM in the experiment with PYGL, 2160 nM in the experiment on RIOK2, 1400 nM in the experiment with STK26 and 1580 nM in the experiment on VDAC3.

Take `COc1ccc(Nc2nccc(NCCNC(=O)Nc3ccccc3F)n2)cc1` [GSK1379901A]: the potency estimated from few doses with ADK is 1220 nM; with COX5A it was 1630 nM; in the experiment with MAP2K2 (compound concentrations: 100 nM and 1000 nM (sheet 'Samples'), CATDS: 0.19454488197691899), 1680 nM; in the experiment on NQO1 (compound concentrations: 100 nM and 1000 nM (sheet 'Samples'), CATDS: 0.179031281586436), 2010 nM; in the experiment with RAN, 1490 nM.

For the compound `O=C(Nc1n[nH]c2nc(-c3nccs3)c(Br)cc12)C1CCCC1` [SB-742609], the potency estimated from few doses was 1310 nM in the experiment with ADCK5, 1110 nM with CDK4 and 519 nM with GSK3A.
